How the values were obtained:
Test in all cases: log2 ratio of Biotin-Ahx-Ub-VS probe labelling (fragment/DMSO); higher = less target engagement (more negative = stronger competition), active = hit call of the paper (q ≤ 0.05, log2 ratio ≤ -1)
Settings in all cases: compound concentration: 200 uM; treatment time: 3 h
USP42 = target: T1, USP42 (UniProt Q9H9J4)
T1 sequence (whole entry): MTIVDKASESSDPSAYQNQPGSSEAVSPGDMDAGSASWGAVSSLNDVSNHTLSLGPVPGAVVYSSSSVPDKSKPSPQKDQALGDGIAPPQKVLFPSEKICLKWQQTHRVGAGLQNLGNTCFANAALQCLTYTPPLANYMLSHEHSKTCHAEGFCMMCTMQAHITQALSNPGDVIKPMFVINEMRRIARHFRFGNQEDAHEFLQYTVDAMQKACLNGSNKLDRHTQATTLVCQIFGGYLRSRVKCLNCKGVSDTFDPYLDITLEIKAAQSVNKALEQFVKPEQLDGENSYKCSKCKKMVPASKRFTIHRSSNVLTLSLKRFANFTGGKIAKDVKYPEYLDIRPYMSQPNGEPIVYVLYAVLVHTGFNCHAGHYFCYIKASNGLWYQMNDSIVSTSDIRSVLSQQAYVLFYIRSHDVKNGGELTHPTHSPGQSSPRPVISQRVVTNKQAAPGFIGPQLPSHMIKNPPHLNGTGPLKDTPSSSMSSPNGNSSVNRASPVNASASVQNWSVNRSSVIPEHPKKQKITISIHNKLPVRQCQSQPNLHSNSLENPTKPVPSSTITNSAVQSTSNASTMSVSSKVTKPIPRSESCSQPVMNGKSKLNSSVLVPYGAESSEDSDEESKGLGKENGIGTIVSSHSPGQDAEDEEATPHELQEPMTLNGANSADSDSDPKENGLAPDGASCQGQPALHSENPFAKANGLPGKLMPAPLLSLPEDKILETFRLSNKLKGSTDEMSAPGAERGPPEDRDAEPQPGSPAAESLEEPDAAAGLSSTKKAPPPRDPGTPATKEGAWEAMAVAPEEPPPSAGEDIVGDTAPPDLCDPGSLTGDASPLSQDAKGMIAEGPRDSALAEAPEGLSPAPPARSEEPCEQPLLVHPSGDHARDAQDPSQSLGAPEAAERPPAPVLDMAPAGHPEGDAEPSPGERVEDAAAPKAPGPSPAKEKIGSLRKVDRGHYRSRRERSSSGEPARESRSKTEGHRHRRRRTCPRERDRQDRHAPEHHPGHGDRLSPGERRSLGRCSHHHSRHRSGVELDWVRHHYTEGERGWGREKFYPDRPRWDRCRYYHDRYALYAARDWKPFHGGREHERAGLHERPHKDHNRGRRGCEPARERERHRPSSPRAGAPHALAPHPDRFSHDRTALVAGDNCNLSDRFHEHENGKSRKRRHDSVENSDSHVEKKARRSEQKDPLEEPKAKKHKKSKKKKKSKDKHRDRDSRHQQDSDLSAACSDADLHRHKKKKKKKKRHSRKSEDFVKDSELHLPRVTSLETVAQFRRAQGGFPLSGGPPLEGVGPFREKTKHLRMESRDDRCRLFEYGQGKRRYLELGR
Procedure, shortened: (§1)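 Using Biotin-Ahx-Ub-VS at 0.5 µM final for 1 h, DUBs were labelled in HEK293T lysate (495 µg per sample) that had first been treated in triplicate with fragment at 200 µM or vehicle for 3 h. NeutrAvidin enrichment, LysC and trypsin digestion and diaPASEF LC-MS/MS followed. Spectronaut label-free quantities were global-median-normalised. Values are average log2 fragment/vehicle ratios by unpaired t-test, using proteins with ≥2 unique peptides.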

USP46 = USP46 (UniProt P62068)
Procedure, shortened: as §1

USP47 = target: T2, USP47 (UniProt Q96K76)
T2 sequence (whole entry): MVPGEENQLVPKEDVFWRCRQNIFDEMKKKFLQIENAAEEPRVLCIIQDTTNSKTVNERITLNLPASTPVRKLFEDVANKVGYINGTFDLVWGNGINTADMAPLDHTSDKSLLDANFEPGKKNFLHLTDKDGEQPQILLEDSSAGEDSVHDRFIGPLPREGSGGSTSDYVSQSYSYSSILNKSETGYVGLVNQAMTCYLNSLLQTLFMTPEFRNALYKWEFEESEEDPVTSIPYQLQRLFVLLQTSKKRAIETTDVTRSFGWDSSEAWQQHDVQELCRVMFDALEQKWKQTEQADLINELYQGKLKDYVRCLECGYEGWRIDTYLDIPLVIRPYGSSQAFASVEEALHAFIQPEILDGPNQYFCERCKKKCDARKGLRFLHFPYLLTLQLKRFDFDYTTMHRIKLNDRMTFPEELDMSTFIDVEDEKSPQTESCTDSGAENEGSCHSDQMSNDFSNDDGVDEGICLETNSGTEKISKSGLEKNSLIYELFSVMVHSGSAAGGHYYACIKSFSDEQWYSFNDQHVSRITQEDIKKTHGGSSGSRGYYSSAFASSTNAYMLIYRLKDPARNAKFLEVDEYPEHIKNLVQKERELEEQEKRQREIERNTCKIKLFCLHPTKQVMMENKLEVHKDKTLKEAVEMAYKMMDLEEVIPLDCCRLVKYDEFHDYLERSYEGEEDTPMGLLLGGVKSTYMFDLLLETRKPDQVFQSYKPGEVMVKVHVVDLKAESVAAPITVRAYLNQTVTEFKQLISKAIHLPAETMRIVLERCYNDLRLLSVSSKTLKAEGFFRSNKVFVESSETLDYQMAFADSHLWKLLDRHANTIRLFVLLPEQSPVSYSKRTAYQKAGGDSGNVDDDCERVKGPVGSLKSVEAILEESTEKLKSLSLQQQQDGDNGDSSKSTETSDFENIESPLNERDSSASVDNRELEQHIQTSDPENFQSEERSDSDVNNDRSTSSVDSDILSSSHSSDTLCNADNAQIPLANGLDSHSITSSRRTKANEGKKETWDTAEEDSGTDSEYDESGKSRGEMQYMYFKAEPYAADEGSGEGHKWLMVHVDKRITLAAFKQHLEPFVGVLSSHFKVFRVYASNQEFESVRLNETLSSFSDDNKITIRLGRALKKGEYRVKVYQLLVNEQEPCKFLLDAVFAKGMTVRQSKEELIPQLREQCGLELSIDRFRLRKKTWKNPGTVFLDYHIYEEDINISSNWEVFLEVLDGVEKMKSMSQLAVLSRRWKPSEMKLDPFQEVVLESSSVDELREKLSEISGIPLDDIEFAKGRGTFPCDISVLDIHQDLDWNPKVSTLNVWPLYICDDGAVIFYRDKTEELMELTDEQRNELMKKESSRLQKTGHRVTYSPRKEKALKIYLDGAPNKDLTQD
Procedure, shortened: as §1

USP48 = target: T3, USP48 (UniProt Q86UV5)
T3 sequence (whole entry): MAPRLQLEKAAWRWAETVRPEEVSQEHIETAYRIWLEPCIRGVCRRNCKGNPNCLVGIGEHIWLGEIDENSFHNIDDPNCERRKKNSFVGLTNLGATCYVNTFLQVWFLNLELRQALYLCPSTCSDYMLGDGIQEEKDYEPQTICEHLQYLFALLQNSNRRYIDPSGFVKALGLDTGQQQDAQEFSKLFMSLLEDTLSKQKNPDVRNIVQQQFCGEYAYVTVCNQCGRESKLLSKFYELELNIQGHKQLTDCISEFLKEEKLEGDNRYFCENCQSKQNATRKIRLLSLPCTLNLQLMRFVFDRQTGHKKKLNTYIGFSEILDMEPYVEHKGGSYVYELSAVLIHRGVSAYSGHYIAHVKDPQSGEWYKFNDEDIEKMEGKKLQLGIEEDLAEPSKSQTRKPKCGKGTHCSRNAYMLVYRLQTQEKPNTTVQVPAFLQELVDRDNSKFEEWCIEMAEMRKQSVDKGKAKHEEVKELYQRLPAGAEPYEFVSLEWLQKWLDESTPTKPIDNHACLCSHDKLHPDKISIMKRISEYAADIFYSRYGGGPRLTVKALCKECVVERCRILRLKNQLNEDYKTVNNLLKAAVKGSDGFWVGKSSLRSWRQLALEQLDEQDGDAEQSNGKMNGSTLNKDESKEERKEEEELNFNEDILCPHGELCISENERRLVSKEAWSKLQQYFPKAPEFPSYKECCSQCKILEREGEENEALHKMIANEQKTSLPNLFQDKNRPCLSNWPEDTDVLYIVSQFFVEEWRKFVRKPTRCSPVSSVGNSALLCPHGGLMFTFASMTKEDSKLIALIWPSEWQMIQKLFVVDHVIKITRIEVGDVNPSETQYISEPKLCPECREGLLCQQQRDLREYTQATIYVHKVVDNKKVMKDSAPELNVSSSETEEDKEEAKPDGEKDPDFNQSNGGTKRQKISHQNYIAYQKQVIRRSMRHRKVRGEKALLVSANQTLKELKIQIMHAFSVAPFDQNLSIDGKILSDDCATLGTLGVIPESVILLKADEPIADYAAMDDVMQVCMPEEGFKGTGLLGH
Procedure, shortened: as §1

USP5 = target: T4, USP5 (UniProt P45974)
T4 sequence (whole entry): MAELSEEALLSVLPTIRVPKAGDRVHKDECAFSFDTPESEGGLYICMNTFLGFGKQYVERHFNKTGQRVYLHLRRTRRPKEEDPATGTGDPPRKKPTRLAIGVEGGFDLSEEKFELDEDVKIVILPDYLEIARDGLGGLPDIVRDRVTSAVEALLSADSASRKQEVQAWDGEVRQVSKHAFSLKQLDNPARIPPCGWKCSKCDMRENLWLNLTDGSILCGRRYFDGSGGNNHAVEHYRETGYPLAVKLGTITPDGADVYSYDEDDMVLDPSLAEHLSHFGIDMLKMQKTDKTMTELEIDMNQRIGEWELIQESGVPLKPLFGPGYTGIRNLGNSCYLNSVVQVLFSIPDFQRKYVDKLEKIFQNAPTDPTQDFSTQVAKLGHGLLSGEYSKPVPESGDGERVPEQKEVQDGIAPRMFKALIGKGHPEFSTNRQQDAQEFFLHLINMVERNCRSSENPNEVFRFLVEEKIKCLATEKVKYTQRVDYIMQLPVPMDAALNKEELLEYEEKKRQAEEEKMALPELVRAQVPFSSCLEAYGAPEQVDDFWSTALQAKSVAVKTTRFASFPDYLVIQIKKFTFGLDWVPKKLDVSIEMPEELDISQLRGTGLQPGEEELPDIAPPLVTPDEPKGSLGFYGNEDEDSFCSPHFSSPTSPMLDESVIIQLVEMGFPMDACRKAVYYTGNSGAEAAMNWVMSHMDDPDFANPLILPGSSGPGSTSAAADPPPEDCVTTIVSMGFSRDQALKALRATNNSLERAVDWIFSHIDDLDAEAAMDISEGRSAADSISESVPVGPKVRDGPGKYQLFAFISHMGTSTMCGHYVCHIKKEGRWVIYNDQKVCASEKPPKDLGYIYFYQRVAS
Procedure, shortened: as §1

USP54 = USP54 (UniProt Q70EL1)
Procedure, shortened: as §1

USP7 = USP7 (UniProt Q93009)
Procedure, shortened: as §1

USP8 = target: T5, USP8 (UniProt P40818)
T5 sequence (whole entry): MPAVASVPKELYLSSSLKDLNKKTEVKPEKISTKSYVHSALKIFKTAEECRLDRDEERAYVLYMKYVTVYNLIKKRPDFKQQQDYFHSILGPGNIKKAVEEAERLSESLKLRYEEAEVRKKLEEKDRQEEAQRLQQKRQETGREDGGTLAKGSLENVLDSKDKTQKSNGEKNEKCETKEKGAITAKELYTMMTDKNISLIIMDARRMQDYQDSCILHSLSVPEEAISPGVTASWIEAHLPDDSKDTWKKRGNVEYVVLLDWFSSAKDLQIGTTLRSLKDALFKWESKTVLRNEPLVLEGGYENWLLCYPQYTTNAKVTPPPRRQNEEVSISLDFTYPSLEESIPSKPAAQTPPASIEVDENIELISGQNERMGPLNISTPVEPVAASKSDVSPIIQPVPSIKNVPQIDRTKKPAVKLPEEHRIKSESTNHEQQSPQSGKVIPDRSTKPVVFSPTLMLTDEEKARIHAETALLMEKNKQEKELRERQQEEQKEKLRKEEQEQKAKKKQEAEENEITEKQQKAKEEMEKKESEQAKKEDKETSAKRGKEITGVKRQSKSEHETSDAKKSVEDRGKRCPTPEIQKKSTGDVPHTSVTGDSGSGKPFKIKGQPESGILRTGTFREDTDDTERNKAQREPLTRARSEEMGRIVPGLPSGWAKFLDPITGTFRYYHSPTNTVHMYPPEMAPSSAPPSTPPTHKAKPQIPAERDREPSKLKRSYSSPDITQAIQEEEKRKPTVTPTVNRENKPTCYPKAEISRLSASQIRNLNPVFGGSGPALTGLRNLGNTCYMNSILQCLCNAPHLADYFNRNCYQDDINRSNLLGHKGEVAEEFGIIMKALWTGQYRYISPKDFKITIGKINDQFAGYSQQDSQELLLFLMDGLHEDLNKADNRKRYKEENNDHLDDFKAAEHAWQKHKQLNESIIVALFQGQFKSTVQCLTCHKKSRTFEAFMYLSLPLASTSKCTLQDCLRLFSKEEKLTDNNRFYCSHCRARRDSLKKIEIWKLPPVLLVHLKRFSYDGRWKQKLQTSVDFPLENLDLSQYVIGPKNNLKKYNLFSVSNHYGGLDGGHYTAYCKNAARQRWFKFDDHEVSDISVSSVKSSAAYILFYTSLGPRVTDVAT
Procedure, shortened: as §1

Measured: log2 ratio of Biotin-Ahx-Ub-VS probe labelling

USP46, sequence (P62068 whole entry): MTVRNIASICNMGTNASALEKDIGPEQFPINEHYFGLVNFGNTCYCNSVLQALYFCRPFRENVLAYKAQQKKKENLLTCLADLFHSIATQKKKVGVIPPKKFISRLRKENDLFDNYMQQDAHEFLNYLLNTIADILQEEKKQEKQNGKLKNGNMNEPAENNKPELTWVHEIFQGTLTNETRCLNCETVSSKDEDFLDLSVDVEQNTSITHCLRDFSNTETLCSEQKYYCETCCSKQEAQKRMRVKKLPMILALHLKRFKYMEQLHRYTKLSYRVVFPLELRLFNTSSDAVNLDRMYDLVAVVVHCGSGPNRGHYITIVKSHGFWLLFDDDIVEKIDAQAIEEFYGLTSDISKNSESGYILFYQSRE
USP54, sequence (Q70EL1 whole entry): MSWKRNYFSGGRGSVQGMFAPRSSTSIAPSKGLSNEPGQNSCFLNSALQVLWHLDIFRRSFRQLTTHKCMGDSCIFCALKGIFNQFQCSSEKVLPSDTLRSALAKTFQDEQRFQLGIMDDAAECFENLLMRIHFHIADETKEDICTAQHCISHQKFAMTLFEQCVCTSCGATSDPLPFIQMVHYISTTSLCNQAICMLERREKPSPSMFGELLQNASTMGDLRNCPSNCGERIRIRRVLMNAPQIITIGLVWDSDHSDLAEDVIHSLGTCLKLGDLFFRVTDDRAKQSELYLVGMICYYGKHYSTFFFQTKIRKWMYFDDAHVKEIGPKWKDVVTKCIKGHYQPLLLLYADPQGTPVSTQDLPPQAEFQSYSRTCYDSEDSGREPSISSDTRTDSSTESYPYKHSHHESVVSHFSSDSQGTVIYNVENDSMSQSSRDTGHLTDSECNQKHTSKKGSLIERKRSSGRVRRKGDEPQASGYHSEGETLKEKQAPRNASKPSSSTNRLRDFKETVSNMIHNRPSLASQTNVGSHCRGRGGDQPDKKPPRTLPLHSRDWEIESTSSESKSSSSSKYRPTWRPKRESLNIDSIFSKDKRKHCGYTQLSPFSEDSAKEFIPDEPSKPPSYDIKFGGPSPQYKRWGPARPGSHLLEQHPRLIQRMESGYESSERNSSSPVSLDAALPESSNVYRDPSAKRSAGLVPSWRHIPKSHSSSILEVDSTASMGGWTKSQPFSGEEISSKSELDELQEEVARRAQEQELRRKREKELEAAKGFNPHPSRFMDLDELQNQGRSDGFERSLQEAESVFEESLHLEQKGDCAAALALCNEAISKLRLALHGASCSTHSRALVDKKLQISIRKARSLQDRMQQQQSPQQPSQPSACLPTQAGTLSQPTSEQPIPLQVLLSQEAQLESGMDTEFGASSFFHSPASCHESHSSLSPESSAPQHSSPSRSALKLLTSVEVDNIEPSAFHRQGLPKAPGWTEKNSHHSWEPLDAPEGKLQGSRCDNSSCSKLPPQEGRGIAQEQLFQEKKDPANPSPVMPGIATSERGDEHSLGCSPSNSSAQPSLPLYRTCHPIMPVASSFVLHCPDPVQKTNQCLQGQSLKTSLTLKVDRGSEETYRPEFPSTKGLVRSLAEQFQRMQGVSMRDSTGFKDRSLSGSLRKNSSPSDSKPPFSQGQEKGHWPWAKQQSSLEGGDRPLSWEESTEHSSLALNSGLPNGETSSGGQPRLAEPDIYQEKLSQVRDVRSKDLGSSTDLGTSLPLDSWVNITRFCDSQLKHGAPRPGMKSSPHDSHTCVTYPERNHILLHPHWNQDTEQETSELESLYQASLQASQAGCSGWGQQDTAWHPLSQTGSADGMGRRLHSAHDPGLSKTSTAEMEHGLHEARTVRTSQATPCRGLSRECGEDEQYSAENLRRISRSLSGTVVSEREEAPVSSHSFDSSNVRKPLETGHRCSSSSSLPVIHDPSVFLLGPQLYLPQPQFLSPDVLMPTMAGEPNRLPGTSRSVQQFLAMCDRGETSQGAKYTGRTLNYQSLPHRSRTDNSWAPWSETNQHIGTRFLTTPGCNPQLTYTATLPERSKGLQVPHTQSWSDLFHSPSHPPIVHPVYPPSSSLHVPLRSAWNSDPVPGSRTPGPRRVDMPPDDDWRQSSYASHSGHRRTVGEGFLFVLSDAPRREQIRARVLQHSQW
USP7, sequence (Q93009 whole entry, looked up): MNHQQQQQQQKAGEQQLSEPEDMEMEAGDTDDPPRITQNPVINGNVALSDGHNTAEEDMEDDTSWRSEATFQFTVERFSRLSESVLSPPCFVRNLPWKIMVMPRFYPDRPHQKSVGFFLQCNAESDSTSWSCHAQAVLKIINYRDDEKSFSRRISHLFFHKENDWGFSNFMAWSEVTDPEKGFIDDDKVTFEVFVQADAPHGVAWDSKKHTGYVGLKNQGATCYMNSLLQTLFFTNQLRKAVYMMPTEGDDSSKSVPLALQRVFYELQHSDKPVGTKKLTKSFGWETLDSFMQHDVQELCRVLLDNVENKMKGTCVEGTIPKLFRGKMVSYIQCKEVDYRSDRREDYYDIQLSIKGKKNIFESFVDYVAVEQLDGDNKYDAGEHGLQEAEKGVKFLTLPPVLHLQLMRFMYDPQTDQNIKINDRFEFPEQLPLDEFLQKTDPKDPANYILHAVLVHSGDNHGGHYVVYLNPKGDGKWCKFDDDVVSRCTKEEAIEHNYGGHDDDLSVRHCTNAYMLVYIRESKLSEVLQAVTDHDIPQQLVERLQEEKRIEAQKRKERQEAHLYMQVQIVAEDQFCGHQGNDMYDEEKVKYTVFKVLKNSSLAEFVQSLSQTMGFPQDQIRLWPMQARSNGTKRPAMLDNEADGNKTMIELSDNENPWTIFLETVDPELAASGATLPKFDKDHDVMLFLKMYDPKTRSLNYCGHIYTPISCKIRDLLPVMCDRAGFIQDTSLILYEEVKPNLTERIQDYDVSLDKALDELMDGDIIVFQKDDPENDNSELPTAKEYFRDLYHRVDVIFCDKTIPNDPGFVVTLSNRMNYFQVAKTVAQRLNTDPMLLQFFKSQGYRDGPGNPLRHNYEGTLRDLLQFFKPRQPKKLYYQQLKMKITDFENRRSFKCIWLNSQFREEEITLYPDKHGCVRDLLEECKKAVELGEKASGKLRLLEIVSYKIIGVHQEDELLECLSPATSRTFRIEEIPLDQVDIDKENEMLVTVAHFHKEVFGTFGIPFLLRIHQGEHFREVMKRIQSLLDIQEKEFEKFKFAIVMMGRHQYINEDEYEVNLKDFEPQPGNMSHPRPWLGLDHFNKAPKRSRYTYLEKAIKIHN

Cc1c(NC(=O)CCl)c(=O)n(-c2ccccc2)n1C
inactive: USP42 0.238 | USP46 0.0574 | USP47 -0.882 | USP48 -0.0273 | USP5 -0.287 | USP54 0.0174 | USP7 -0.431 | USP8 0.0124

Source: the supplement of paper PMC11732987, “Enantioselective OTUD7B fragment discovery through chemoproteomics screening and high-throughput optimisation” (Communications Chemistry, 2025)
